Source: PubChem BioAssay
Rows were chosen to be rich in hits. Some 3.4% of all compounds tested hit in one or more screens of this group.
MITF inh: human MITF inhibition, primary screen | O75030 | AlphaScreen MITF homodimerization, bead proximity signal | inhibition, % at 2.6 µM | hit rate 0.91% among 650,000 | AID 1259374; in the data active = inhibition above about 50%;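 also: 0% = vehicle wells with protein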
TEAD-YAP block: TEAD-YAP interaction inhibition; inhibition, % at 9.12 µM; HEK-TIYL cells, TEAD-Gal4/YAP UAS-luciferase luminescence; hit rate 1.4% among 640,000; in the data active = inhibition above about 32%;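 also: 0% = median of test compound wells and 100% = reference inhibitor wells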
FBW7 activator: activators of human E3 ligase FBW7. Q969H0. AlphaScreen FBW7–phospho-cyclin E peptide binding, activator screen. normalized activity (activation), % at 26.1 µM. hit rate 0.13% among 650,000. AID 1259310; in the data active = normalized activity above about 1.9%;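 also: purified mutant Fbw7 with reduced substrate affinity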
GPR151 activ: activators of human GPR151 | activation, % at 11.2 µM | AID 1508602 | PathHunter beta-arrestin GPR151 cells, luminescence | hit rate 1% among 650,000 | Q8TDV0; in the data active = activation above about 4.9%;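 also: 0% = median of compound wells and 100% = cells with positive control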
GPR151 conf act: human GPR151 activation, confirmation screen; shares compounds with GPR151 activ; 6,700 tested, under 10 active; GPR151 PathHunter beta-arrestin cells, luminescence, 90 min; % of EA-reagent control over plate median; activation, % at 11.2 µM;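 active = mean percent activation across replicates above the confirmation screen cutoff of 4.91%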
GPR119 ag: counter-screen for GPR151 activators: effect on human GPR119. shares compounds with GPR151 activ. GPR119 PathHunter beta-arrestin cells, luminescence, 90 min; 0 = compound-well median, 100 = enzyme-acceptor control. activation, % at 11.2 µM. hit rate 0.3% among 6,700;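 active = mean percent activation in the counterscreen above 29.09%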;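 also: counterscreen on off-target GPR119 to flag nonselective hits from the GPR151 activator screen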
Target sequence (Q8TDV5 whole entry, looked up): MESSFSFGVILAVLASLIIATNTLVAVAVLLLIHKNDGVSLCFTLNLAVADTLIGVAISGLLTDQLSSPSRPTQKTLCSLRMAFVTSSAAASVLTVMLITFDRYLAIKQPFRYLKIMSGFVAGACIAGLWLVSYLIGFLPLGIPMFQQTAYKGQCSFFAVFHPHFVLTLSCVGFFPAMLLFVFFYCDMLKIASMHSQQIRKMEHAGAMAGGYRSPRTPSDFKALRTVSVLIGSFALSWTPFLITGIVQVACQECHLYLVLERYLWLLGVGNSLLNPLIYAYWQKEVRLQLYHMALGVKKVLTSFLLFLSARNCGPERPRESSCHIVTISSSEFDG
Starred values were filed as active, the others as inactive; · = no result given.

SMILES | MITF inh | TEAD-YAP block | FBW7 activator | GPR151 activ | GPR151 conf act | GPR119 ag
Cc1c(C(=O)OCC(=O)c2ccccc2Cl)cccc1[N+](=O)[O-] | -3 | -8 | 0 | 1 | · | ·
CC(N)C(=O)NC(Cc1ccc(O)cc1)C(=O)O (configuration not stated) | 9 | -4 | 0 | 1 | · | ·
Cc1[nH][nH]c(=O)c1C(c1ccc(-c2cccc([N+](=O)[O-])c2)o1)c1c(C)[nH][nH]c1=O | 1 | 0 | 0 | 0 | · | ·
O=C1CC2c3ccccc3C1C1C(=O)N(c3ccccc3)C(=O)C21 (configuration not stated) | -7 | -2 | 0 | 8.7* | 0 | -6
O=C1N(Cc2cccc(Cl)c2)c2ccccc2C12OCCS2 (configuration not stated) | -9 | -9 | 0 | 1 | · | ·
C=CCNCCOCCOc1cccc(OCC)c1 | 13 | -2 | 0 | 1 | · | ·
COc1ccc2nc(N3CCCC3)sc2c1 | 12 | 2 | 0 | -6 | · | ·
COc1ccccc1-n1nc(C(=O)NCCCN(C)Cc2ccccc2)c2ccccc2c1=O | -11 | -8 | 0 | 1 | · | ·
Cc1c(NC(=O)c2ccccc2I)cccc1[N+](=O)[O-] | 3 | -7 | 0 | 0 | · | ·
O=C(CSc1n[nH]c(=O)n1C1CC1)NCc1ccc2c(c1)OCO2 | -12 | 17 | 0 | 6.3* | 0 | 0
CC(NC(=O)/C=C/c1ccco1)c1ccccc1 (configuration not stated) | 9 | 2 | 0 | 5.1* | 0 | 15
C#Cc1cccc(N2C(=O)c3cc4ccccc4c(-c4ccccc4)c3C2=O)c1 | 7 | 7 | 0 | 5.4* | 1 | -5
O=C(NC1CC1)C1CCC(=O)N1C1CCCCC1 (configuration not stated) | 12 | 0 | 0 | 8.5* | -1 | -8
CCN(CCN(C)C)Cc1ccc(F)c(Br)c1 | 27 | 8 | 0 | -1 | · | ·
COc1ccccc1CN1CCN2C(=O)[C@H](CC(C)C)NC(=O)[C@H]2C1 | -2 | 6 | 0 | -1 | · | ·
CN(C)CCNc1nc2c(c(=O)[nH]c(=O)n2C)n1Cc1ccc([N+](=O)[O-])cc1 | 9 | 5 | 0 | 5.1* | 1 | 6
COc1cc(C#N)ccc1OCC(=O)N(C)Cc1ccc(F)cc1 | -15 | -11 | 0 | 8.0* | 1 | -8
O=C(NCCc1nnc2n1CCN(Cc1ccc(F)cc1F)CC2)c1ccoc1 | 0 | 5 | 0 | 0 | · | ·
COc1ccc(NC(=O)Cc2ccccc2[N+](=O)[O-])cc1OC | 5 | -24 | 1 | 6.5* | 0 | 8
Cc1oc2cc(O)ccc2c(=O)c1-c1ccc2c(c1)OCCO2 | 10 | -13 | 0 | -1 | · | ·
Cc1nn(C)c(Cl)c1CN1CCN(C2CCCCC2)C(CCO)C1 (configuration not stated) | 9 | 8 | 0 | 8.9* | 0 | -1
COc1ccccc1CCN1C(=O)CCC1CCNCCOc1ccccc1 (configuration not stated) | -3 | -16 | 0 | 7.1* | 0 | 9
CCOCCCNC(=O)c1cccc2c1SCCC2=O | 4 | 4 | 0 | 1 | · | ·
N[n+]1cnn(CC(=O)c2ccc(Br)cc2Br)c1 | 4 | 2 | 1 | 0 | · | ·
CCC1CN(C(=O)Cn2nc3ccccc3n2)Cc2ccc(Cl)cc2O1 (configuration not stated) | 9 | 8 | 0 | -1 | · | ·
SMILES | MITF inh | TEAD-YAP block | FBW7 activator | GPR151 activ | GPR151 conf act | GPR119 ag
Nc1c(Cl)cc(-n2c(-c3ccccc3)n[nH]c2=S)cc1Cl | -1 | 5 | 0 | 5.5* | 0 | -3
CNC(=O)C1CN(Cc2ccc3c(c2)OCO3)CCN1C(=O)c1ccc(F)c(F)c1 (configuration not stated) | 3 | -2 | 0 | 7.2* | 0 | -9
CCCSc1nnc(NC(=O)c2cccc(OC)c2)s1 | 17 | -4 | 0 | -2 | · | ·
Cn1c(SCC(=O)Nc2ccc(F)c(F)c2)nnc1-c1ccccn1 | 3 | -13 | 0 | 3 | · | ·
CN(Cc1ccco1)C(=O)c1cc(-c2cccc3cccnc23)cc(-n2cnnn2)c1 | 10 | 6 | 0 | 0 | · | ·
CC(C)CCNC(=O)c1c(O)c2cccc3c2n(c1=O)CC3 | 1 | -2 | 0 | 7.0* | 0 | -11
Nc1cc[n+](CC(=O)c2ccccc2)cc1 | -13 | -12 | 0 | 7.1* | 0 | -6
CCN(CCN(C)C)Cc1cc(OC)c(OC)cc1[N+](=O)[O-] | 24 | -5 | 0 | 5.3* | 0 | -6
COCCOC(=O)c1c(N)sc(C(N)=O)c1C | -4 | 3 | 0 | 8.5* | 0 | -3
CN(Cc1nnc(-c2ccccc2)o1)Cc1cc(-c2ncccn2)ccc1O | 6 | -2 | 0 | 11* | 0 | 13
C=C(C)CN1C(=O)NC(CC)(C2CCN(Cc3ccccn3)CC2)C1=O (configuration not stated) | -3 | 7 | 0 | 2 | · | ·
CCOC(=O)c1ccc(NC(=O)c2cccc(OCC)c2)cc1 | -5 | -18 | 0 | -2 | · | ·
CCOC(=O)c1c(NC(=O)CSc2nnc(CNC(=O)c3ccc([N+](=O)[O-])cc3)n2-c2ccc(F)cc2)sc2c1CCCCC2 | 9 | 0 | 0 | 1 | · | ·
COc1ccc(C2Nc3cc(C)ccc3NC3=C2C(=O)CC(C)(C)C3)cc1OC (configuration not stated) | 0 | 0 | 0 | 0 | · | ·
CC(=O)CSc1nc2c(c(=O)n(C)c(=O)n2C)n1Cc1ccc(F)cc1 | 0 | 11 | 0 | 0 | · | ·
O=C(O)CC1NC(=O)c2ccc(Br)cc21 (configuration not stated) | 15 | 4 | 1 | 18* | 0 | -9
COc1cc(OC)c(C(=O)OC(C)C(=O)NC(N)=O)cc1OC (configuration not stated) | 6 | -4 | 0 | 13* | 1 | 3
COc1ccc(S(=O)(=O)Nc2ccccc2SC)cc1Cl | -2 | -3 | 0 | 5.2* | -1 | -4
O=C(Nc1ccc2oc(-c3ccccc3Cl)nc2c1)c1cc([N+](=O)[O-])ccc1Cl | 4 | 26 | 0 | 2 | · | ·
Cc1nc2c(C(=O)N3CCN(c4cccc(Cl)c4)CC3)cnn2c(C)c1Cc1ccccc1Cl | 2 | 12 | 0 | 5.3* | 0 | -5
COc1ccc(C2C3=C(Nc4ncnn42)c2ccccc2OC3c2cccs2)cc1 (configuration not stated) | -9 | -5 | 0 | -1 | · | ·
CC(C)c1nc(C(=O)N2CCCC(N3CCOCC3)C2)cs1 (configuration not stated) | -7 | 5 | 0 | 6.7* | -2 | -19
CN1CCN(C(=O)c2ccc(-c3nc(NCc4nc5ccccc5[nH]4)c4ncn(-c5ccccc5)c4n3)cc2)CC1 | 9 | 12 | 0 | 1 | · | ·
Cc1ccccc1NC(=O)C(=O)NCC(c1ccc2c(c1)OCO2)N1CCN(C)CC1 (configuration not stated) | 1 | -10 | 0 | 5.7* | 0 | -5
Cc1cn2c3c(=O)n(CC(N)=O)c(=O)n(C)c3nc2n1-c1ccc(Cl)cc1 | 5 | 3 | 0 | 5.7* | 0 | -4
